The source made the active and inactive calls. The rule behind the calls is not given here.
Potency is the fitted concentration of half-maximal effect.

This assay concerns HIV-1 nucleocapsid protein NCp7 (binding to TG oligonucleotide). Kind of assay: HIV Nucleocapsid (AID 346).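 Note: potency is for inhibitors that block NC binding and lower polarization.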 The conditions noted are these: HIV-1 NC / fluorescein-TGTGTGTG probe, fluorescence polarization. The procedure, abridged: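 NCp7 100 nM + fluorescein TG4xF 10 nM; Hepes pH 7.5/250mM NaCl/1uM ZnCl2/0.004% PEG 20000; 1 hr RT; FP, 45 s exposure; oligo-only wells as negative control.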
Background: Fluorescence polarisation rises when a labelled molecule tumbles more slowly, as on binding a larger partner.
`COCC(=O)N1CCC2(CCN(Cc3ccc(C#N)cc3)CC2)CC1`: the Potency was > 20 µM (inactive).
With `CN(C)c1ncc2nc(-c3ccccc3)c(=O)n(C)c2n1` the figure was > 20 µM (inactive).
With `CN(C)C(=O)c1ccc(-c2cc(NCc3cccs3)ncn2)cc1`, the Potency was > 20 µM (inactive).
With `COc1cccc(Cn2c(=O)c(C)nc3cnc(N4CCN(C)CC4)nc32)c1` the figure was > 20 µM (inactive); with `Cn1c(=O)c(-c2cc(F)cc(F)c2)nc2cncnc21`, > 20 µM (inactive); with `COc1ccccc1CN1CC[C@@]2(CCCN(S(=O)(=O)c3ccccc3)C2)C1`, > 20 µM (inactive).
In the case of `Cc1noc(C)c1-c1nc(Nc2ccncc2)c2ccccc2n1` it was > 20 µM (inactive); in that of `CN(C)c1ncc2nc(CCc3ccccc3)c(=O)n(C[C@H]3CCCO3)c2n1`, > 20 µM (inactive); in that of `COc1ccccc1CN1CC[C@@]2(CCCN(C(C)=O)C2)C1`, > 20 µM (inactive).
In the case of `CS(=O)(=O)N1CCC2(CC1)CN(C(=O)Nc1ccccc1)C2` it was > 20 µM (inactive); in that of `FC(F)(F)c1cc(CN2CC3(CCNCC3)C2)cc(C(F)(F)F)c1`, > 20 µM (inactive); in that of `COc1ccccc1CN1CC[C@@]2(CCCN(C(=O)c3ccco3)C2)C1`, > 20 µM (inactive).
Take `Cn1cccc1C(=O)N1CCC2(CC1)CN(C(=O)Nc1ccccc1)C2`: the Potency is > 20 µM (inactive).
In the case of `CCNc1ncc2nc(-c3ccc(F)cc3)c(=O)n(Cc3ccc(F)cc3)c2n1` it was > 20 µM (inactive).
With `O=C(c1cc(C(F)(F)F)cc(C(F)(F)F)c1)N1CCC2(CCCN(c3ccccc3)C2)CC1`, the Potency was > 20 µM (inactive).
With `O=C(c1cccc(F)c1)N1CCC2(CCCN(Cc3ccncc3)C2)CC1` the figure was > 20 µM (inactive); with `N#Cc1ccc(CN2CCCC3(CCN(C(=O)c4ccncc4)CC3)C2)cc1`, > 20 µM (inactive); with `O=C(c1cccc(F)c1)N1CCC2(CCN(Cc3cc(C(F)(F)F)cc(C(F)(F)F)c3)CC2)CC1`, > 20 µM (inactive).
With `O=C(c1csnn1)N1CCC2(CCCN(c3ccc(-c4ccccc4)cc3)C2)CC1` the figure was > 20 µM (inactive); with `Cn1cccc1C(=O)N1CCC2(CCN(Cc3ccc(C#N)cc3)CC2)CC1`, > 20 µM (inactive); with `COc1ccc(CNc2ncncc2-c2cccc(NS(C)(=O)=O)c2)c(OC)c1`, > 20 µM (inactive).
With `CC(=O)NCCNc1ncncc1-c1ccc(N(C)C)cc1` the figure was > 20 µM (inactive); with `CC(=O)N1CCC[C@@]2(CCN(C(=O)Nc3ccccc3)C2)C1`, > 20 µM (inactive); with `CC(C)CN1CC[C@@]2(CCCN(C(=O)c3cnccn3)C2)C1`, > 4 µM (inactive).
Take `Cc1nc2cnc(Oc3ccccc3)nc2n(C)c1=O`: the Potency is > 20 µM (inactive).
With `Cc1nc2cnc(Oc3cccc(Cl)c3)nc2n(Cc2ccc(F)cc2)c1=O` the figure was > 20 µM (inactive); with `COc1cccc(Cn2c(=O)c(CCc3ccccc3)nc3cnc(OC)nc32)c1`, > 20 µM (inactive); with `COc1ncc2nc(CCc3ccccc3)c(=O)n(C3CC3)c2n1`, > 20 µM (inactive).
With `COCCn1c(=O)c(-c2cccc(C#N)c2)nc2cnc(Oc3ccccc3)nc21` the figure was > 20 µM (inactive); with `CS(=O)(=O)N1CCC2(CCN(Cc3ccncc3)CC2)CC1`, > 4 µM (inactive); with `O=C(c1ccco1)N1CCC[C@@]2(CCN(c3ccncc3)C2)C1`, > 20 µM (inactive).
In the case of `O=C(c1ccncc1)N1CCC[C@@]2(CCN(Cc3ccccc3)C2)C1` it was > 20 µM (inactive); in that of `COc1ccc(-c2nc3cnc(OC)nc3n(C[C@H]3CCCO3)c2=O)cc1`, > 20 µM (inactive).
Regarding `O=C(c1csnn1)N1CCC2(CCCN(Cc3ccccc3)C2)CC1`, the Potency is > 20 µM (inactive).
With `CN(C)c1ccc(-c2cncnc2NCc2ccccc2)cc1` the figure was > 20 µM (inactive); with `COc1ccc(Oc2ncc3nc(-c4cn(C)c5ccccc45)c(=O)n(C4CC4)c3n2)cc1`, > 20 µM (inactive).
With `CN(C)C(=O)c1ccc(-c2nc(NC3CCNCC3)c3ccccc3n2)cc1` the figure was > 20 µM (inactive).
In the case of `Cc1cnc(CNc2cc(-c3ccc4c(c3)OCO4)ncn2)cn1` it was > 20 µM (inactive).
Turning to `COc1ccc(-n2c(=O)c(-c3ccc(Cl)cc3)nc3cnc(N4CCNCC4)nc32)cc1`, the Potency is > 20 µM (inactive).
With `CNc1ncncc1-c1ccc(C(=O)N(C)C)cc1` the figure was > 20 µM (inactive).

For the origin of these results see PubChem BioAssay (NCATS).
